The supplement of paper PMC9262897, “Low-cost anti-mycobacterial drug discovery using engineered E. coli” (Nature Communications, 2022)
Structures can show the parent of a compound that is named as a salt. ± gives the standard deviation of the averaged measurements.

How the values were obtained:
Experiment in all cases: growth (OD600 after 10 h); higher = more growth (less inhibition)
[1] = system: E. coli TESEC Alr+ wild-type control; settings: compound 0.1 mM; raw OD600 reference: median of DMSO wells 0.241, cell-free background 0.041
Description: (§1)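 TESEC Mtb Alr E. coli, or the Alr+ wild-type control, in 384-well plates with Prestwick library compounds at 0.1 mM and 1% DMSO, across arabinose induction levels of 1E3 to 1E7 nM. Growth is read as OD600 after 10 h at 37 °C in triplicate biological replicates.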

E. coli TESEC Mtb Alr [2] = settings: compound 0.1 mM
Description: as §1

E. coli TESEC Mtb Asd = settings: compound 0.1 mM
Description: (§2)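 TESEC E. coli strains in which the native enzyme is deleted and replaced by arabinose-inducible Mtb Asd, DapB, CysH or TrpD, each grown in its selective medium. Strains were screened against the Prestwick library at 0.1 mM and 1% DMSO in 384-well format at low and high arabinose induction. Growth is read as OD600 after 10 h in triplicate.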

E. coli TESEC Mtb DapB = settings: compound 0.1 mM
Description: as §2

E. coli TESEC Mtb Alr [3] = settings: compound 0.1 mM; remark: listed apart in the source
Description: (§3)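 TESEC Mtb Alr E. coli (ΔaraC ΔtolC ΔentC Δalr ΔdadX, arabinose-inducible Mtb Alr) or the Alr+ wild-type control strain, grown in defined M9-fructose medium without D-alanine in 96-well plates with Prestwick library compounds at 0.1 mM and 1% DMSO. Low Alr induction is 0.1 µM arabinose and high induction is 10 mM arabinose.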

[4] = system: E. coli TESEC Alr+ wild-type control; settings: compound 0.1 mM; raw OD600 reference: median of DMSO wells 0.49, cell-free background 0.052
Description: as §3

[5] = arabinose 1000 nM, raw OD600 reference: median of DMSO wells 0.294, cell-free background 0.041
[6] = arabinose 10000 nM, raw OD600 reference: median of DMSO wells 0.264, cell-free background 0.041
[7] = arabinose 100000 nM, raw OD600 reference: median of DMSO wells 0.201, cell-free background 0.041
[8] = arabinose 1000000 nM, raw OD600 reference: median of DMSO wells 0.193, cell-free background 0.041
[9] = arabinose 10000000 nM, raw OD600 reference: median of DMSO wells 0.146, cell-free background 0.041
[10] = arabinose induction (level): High, raw OD600 reference: median of DMSO wells 0.331, cell-free background 0.041
[11] = arabinose induction (level): Low, raw OD600 reference: median of DMSO wells 0.417, cell-free background 0.041
[12] = arabinose induction (level): High, raw OD600 reference: median of DMSO wells […], cell-free background 0.041
[13] = arabinose induction (level): Low, raw OD600 reference: median of DMSO wells 0.227, cell-free background 0.041
[14] = arabinose 100 nM, raw OD600 reference: median of DMSO wells 0.413, cell-free background 0.052
[15] = arabinose 10000000 nM, raw OD600 reference: median of DMSO wells […], cell-free background 0.052

SMILES	growth [1]	growth (E. coli TESEC Mtb Alr [2]; [5])	growth (E. coli TESEC Mtb Alr [2]; [6])	growth (E. coli TESEC Mtb Alr [2]; [7])	growth (E. coli TESEC Mtb Alr [2]; [8])	growth (E. coli TESEC Mtb Alr [2]; [9])	growth (E. coli TESEC Mtb Asd; [10])	growth (E. coli TESEC Mtb Asd; [11])	growth (E. coli TESEC Mtb DapB; [12])	growth (E. coli TESEC Mtb DapB; [13])	growth (E. coli TESEC Mtb Alr [3]; [14])	growth (E. coli TESEC Mtb Alr [3]; [15])	growth [4]
CC[C@@]1([C@@H]2O[C@@H]([C@H]3O[C@@](O)(CO)[C@H](C)C[C@@H]3C)C[C@@H]2C)CC[C@H]([C@]2(C)CC[C@]3(C[C@H](O)[C@@H](C)[C@@H]([C@@H](C)[C@@H](OC)[C@H](C)C(=O)O)O3)O2)O1 [Monensin sodium salt]	0.218 ± 0.0078	0.279 ± 0.017	0.264 ± 0.0038	0.207 ± 0.028	0.159 ± 0.0076	0.138 ± 0.0041	0.295 ± 0.028	0.408 ± 0.016	0.162 ± 0.01	0.167 ± 0.0025	0.384 ± 0.007	0.149 ± 0.013	
Oc1ccc2c3c1O[C@H]1[C@@H](O)CC[C@@]4(O)[C@@H](C2)N(CC2CCC2)CC[C@]314 [Nalbuphine hydrochloride]	0.233 ± 0.0039	0.262 ± 0.028	0.2664 ± 0.0015	0.183 ± 0.024	0.1753 ± 0.0013	0.135 ± 0.0094	0.381 ± 0.095	0.453 ± 0.036	0.195 ± 0.011	0.214 ± 0.029	0.4293 ± 0.0018	0.351 ± 0.015	
CC(O)(CS(=O)(=O)c1ccc(F)cc1)C(=O)Nc1ccc(C#N)c(C(F)(F)F)c1 (stereo not drawn) [Bicalutamide]	0.154 ± 0.0054	0.2 ± 0.0073	0.306 ± 0.018	0.1769 ± 0.0014	0.108 ± 0.0031	0.15 ± 0.0023	0.216 ± 0.027	0.253 ± 0.017	0.196 ± 0.015	0.236 ± 0.021	0.397 ± 0.018	0.232 ± 0.054	0.3777 ± 0.0027
COc1ccc(C(=O)N2CCCC2=O)cc1 [Aniracetam]	0.25 ± 0.0051	0.3088 ± 0.0018	0.246 ± 0.01	0.236 ± 0.021	0.172 ± 0.0084	0.167 ± 0.0026	0.235 ± 0.057	0.309 ± 0.058	0.214 ± 0.0098	0.246 ± 0.011	0.405 ± 0.011	0.343 ± 0.012	0.467 ± 0.054
CC(=O)OCC1=C(C(=O)O)N2C(=O)[C@@H](N)[C@H]2SC1 [Cephalosporanic acid, 7-amino]	0.254 ± 0.0055	0.295 ± 0.011	0.269 ± 0.008	0.22 ± 0.023	0.205 ± 0.011	0.151 ± 0.0034	0.273 ± 0.018	0.402 ± 0.086	0.187 ± 0.014	0.215 ± 0.0044	0.408 ± 0.013	0.356 ± 0.011	
CN1[C@@H]2CC[C@H]1C[C@@H](OC(=O)C(CO)c1ccccc1)C2 (stereo partly drawn) [Atropine sulfate monohydrate]	0.234 ± 0.0026	0.299 ± 0.0088	0.25 ± 0.0043	0.253 ± 0.012	0.182 ± 0.0059	0.149 ± 0.011	0.339 ± 0.053	0.421 ± 0.081	0.199 ± 0.015	0.247 ± 0.019	0.41 ± 0.019	0.357 ± 0.014	
CN(C)C(=O)Oc1cccc([N+](C)(C)C)c1 [Neostigmine bromide]	0.256 ± 0.0033	0.316 ± 0.0053	0.273 ± 0.0057	0.225 ± 0.033	0.19 ± 0.0043	0.168 ± 0.0075	0.222 ± 0.028	0.331 ± 0.14	0.204 ± 0.0094	0.232 ± 0.064	0.404 ± 0.012	0.339 ± 0.011	
CN(C)[C@@H]1C(=O)C(C(N)=O)=C(O)[C@@]2(O)C(=O)C3=C(O)c4c(O)cccc4[C@@](C)(O)[C@H]3C[C@@H]12 [Tetracycline hydrochloride]	0.0422 ± 0.00046	0.0426 ± 0.0035	0.04053 ± 0.00032	0.0418 ± 0.0011	0.04083 ± 0.00025	0.0422 ± 0.00068	0.0539 ± 0.0012	0.0592 ± 0.0072	0.0495 ± 0.0014	0.0516 ± 0.0028	0.0567 ± 0.0019	0.0604 ± 0.0025	0.0518 ± 0.0007
C[C@]12CC[C@H](O)C[C@@H]1CC[C@@H]1[C@@H]2CC[C@]2(C)C(=O)CC[C@@H]12 [Epiandrosterone]	0.126 ± 0.0063	0.12 ± 0.0055	0.107 ± 0.0061	0.0943 ± 0.0019	0.0694 ± 0.0019	0.0859 ± 0.0011	0.0929 ± 0.015	0.168 ± 0.018	0.152 ± 0.021	0.136 ± 0.006	0.353 ± 0.043	0.109 ± 0.0099	
CCC(=O)O[C@@](Cc1ccccc1)(c1ccccc1)[C@@H](C)CN(C)C [Levopropoxyphene napsylate]	0.178 ± 0.0045	0.249 ± 0.005	0.283 ± 0.012	0.176 ± 0.014	0.1558 ± 0.001	0.15 ± 0.0048	0.169 ± 0.019	0.388 ± 0.047	0.175 ± 0.026	0.205 ± 0.011	0.4145 ± 0.0027	0.323 ± 0.013	0.566 ± 0.042
Cc1cc(C(C#N)c2ccc(Cl)cc2)c(Cl)cc1NC(=O)c1cc(I)cc(I)c1O (stereo not drawn) [Closantel]	0.067 ± 0.0041	0.0633 ± 0.008	0.0425 ± 0.0013	0.0471 ± 0.0022	0.0411 ± 0.00058	0.0539 ± 0.00083	0.0773 ± 0.0025	0.0874 ± 0.0013	0.0896 ± 0.013	0.0929 ± 0.01	0.137 ± 0.042	0.145 ± 0.043	0.128 ± 0.012
O[C@@H]1CCCC[C@H]1N1CCC(c2ccccc2)CC1 [L(-)-vesamicol hydrochloride]	0.216 ± 0.0031	0.281 ± 0.014	0.251 ± 0.0068	0.176 ± 0.012	0.182 ± 0.0074	0.141 ± 0.0046	0.294 ± 0.048	0.381 ± 0.016	0.194 ± 0.018	0.201 ± 0.015	0.414 ± 0.012	0.358 ± 0.0053	
CN1[C@@H]2C[C@@H](OC(=O)[C@H](CO)c3ccccc3)C[C@H]1[C@@H]1O[C@@H]12 [Scopolamine hydrochloride]	0.252 ± 0.0082	0.321 ± 0.023	0.292 ± 0.011	0.207 ± 0.012	0.182 ± 0.0041	0.157 ± 0.0084	0.469 ± 0.011	0.453 ± 0.025	0.201 ± 0.031	0.228 ± 0.03	0.408 ± 0.016	0.36 ± 0.01	0.469 ± 0.026
c1ccc2c(c1)Nc1ccccc1S2 [Phenothiazine]	0.157 ± 0.0061	0.215 ± 0.0099	0.265 ± 0.011	0.209 ± 0.015	0.198 ± 0.013	0.201 ± 0.0046	0.377 ± 0.076	0.177 ± 0.014	0.209 ± 0.034	0.236 ± 0.03	0.415 ± 0.0099	0.344 ± 0.021	0.457 ± 0.0082
CC(Cc1ccccc1)NCCC(c1ccccc1)c1ccccc1 (stereo not drawn) [Prenylamine lactate]	0.04013 ± 0.00032	0.03927 ± 0.00035	0.0394 ± 0.0001	0.0405 ± 0.001	0.0393	0.0397 ± 0.00052	0.0468 ± 0.00058	0.0471 ± 0.00089	0.0466 ± 0.00036	0.04663 ± 0.00038	0.276 ± 0.19	0.0499 ± 0.00064	0.0478 ± 0.00061
